Measurements taken from PubChem BioAssay (NCI).
Compounds without any hit were thinned out: in the full panel of roughly 83,000, 20% have a hit.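 Assay: single dose, 48 h. Readout: percent growth (0 = no net growth; negative = cell death). Active: <10.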 Values without a mark were called inactive. Activity calls are given as the source filed them.

tested on: SK-OV-3 ovarian; assay: NCI-60 one-dose screen, 48 h (100 = growth as untreated, 0 = no growth, -100 = all killed); conditions: 10 µM unless noted
Description: Growth inhibition of the SK-OV-3 human tumor cell line is measured as a screen for anti-cancer activity. Cells are grown in 96 well plates and exposed to the test compound for 48 hours. Compounds are tested at a single concentration, which is 10^-5 M for most compounds. The reported endpoint is percent growth (GI% or GIPRCNT), where numbers from 0 - 100% represent growth inhibition, and numbers from -100% - 0 represent cell death. For example, a value of 40 represents 60% growth inhibition. A value of 0 means no net growth occurred over the course of the experiment. A value of -40 indicates 40% of cells at the beginning of the experiment died by the end of the experiment. A value of -100 means all cells are dead at the end of the experiment.
NCI-60 Human Tumor Cell Lines Screen was performed using the standard one-dose NCI protocol, which is described in more detail at https://dtp.cancer.gov/discovery_development/nci-60/default.htm.
Compounds with GIPRCNT values below 10 were considered active. Activity score was based on GIPRCNT using the following formula: […]
Score is 0 for GIPRCNT values of 100 or above, 50 for GIPRCNT values of 0, and 100 for GIPRCNT values of -100.

Point of comparison: `CC1(C)CC[C@]2(C(=O)O)CC[C@]3(C)C(=CC[C@@H]4[C@@]5(C)C[C@@H](Cc6cn([C@@H]7O[C@H](CO)[C@@H](O)[C@H](O)[C@H]7O)nn6)[C@H](O)C(C)(C)[C@@H]5CC[C@]43C)[C@@H]2C1`, growth 89%. Against it:
- CCN1CCN(CC(=O)Nc2nc3ccc(NCc4ccc(Br)cc4)cc3s2)CC1 — higher, 90%
- COC(=O)C1=C(C)NC(C)=C(C(=O)OCC(C)C)C1c1ccccc1[N+](=O)[O-] (stereo not given) — lower, 82.7%
- COc1cccc(/C=C/C(=O)c2cc3c(N)c(C(=O)Nc4ccccc4C)sc3nc2C)c1 — higher, 104%
- N=C(N)c1ccc(-c2ccc(-c3ccc(F)cc3)s2)s1 — lower, 80.5%
- CCNC(=O)Oc1ccc(/C(=C(/C)Cc2ccc(OC)cc2)c2ccc(OCCN3CCCCCC3)cc2)cc1 — lower, 87.7%
- COc1cccc(NC(=O)c2cccc(C3CCc4c(cc(OC)c(OC)c4OC)O3)c2)c1 (stereo not given) — lower, 71.7%
- c1ccc(CNc2ccc3nc(CCC4CCCCC4)[nH]c3c2)cc1 — lower, 86.8%
- Cc1ccc(/C=C(\C#N)C(=O)Nc2ncc(Cc3cc(Cl)ccc3Cl)s2)o1 — lower, 62%
- CCCn1c(=S)sc2c1nc(C)n1c(Nc3ccccc3)nnc21 — higher, 89.2%
- CCOC(=O)NN1CC(O)=C(c2nc(-c3ccc(Br)cc3)cs2)C1=N — higher, 108%
- C=C1C(=O)O[C@H]2[C@H]1CC/C(COC(=O)NCc1ccc(Cn3c(=O)sn(-c4ccc(OC)cc4)c3=O)cc1)=C\CC[C@@]1(C)O[C@@H]21 — higher, 105%
- CCN1C(=O)N(CC)C2C1NN=C1SCC(=O)N12 (stereo not given) — higher, 105%
- CCCCSCC(=O)c1ccccc1 — lower, 81.4%
- Cc1cccc(NC(=O)CSc2nc3ccc([N+](=O)[O-])cc3[nH]2)c1 — lower, 88.2%
- CCOC(=O)c1c2c(n3ccccc13)C(=O)c1ncccc1C2=O — lower, 22.2%
- Cc1ccc(-c2cc(C(=O)N3N=C(c4ccc(N)cc4)CC3c3ccc(Cl)cc3)c3ccccc3n2)cc1 (stereo not given) — lower, 34.2%
- NC(=S)N/N=C/c1cn(-c2ccccc2)nc1-c1cc2ccccc2oc1=O — lower, 83.2%
- Fc1ccc2c(c1)c(-c1nc(-c3c[nH]c4ncccc34)cs1)cn2CCCN1CCOCC1 — lower, 81.6%
- COc1ccc(NC(=O)c2ccc(C(=O)Nc3ccc(OC)cc3OC)cc2)c(OC)c1 — lower, 43.8%
- COc1ccc2nc(SCC(=O)Nc3ccccc3C)[nH]c2c1 — higher, 105%
- Cn1ccnc1C(=O)/C=C/c1ccc(C(=O)Nc2ccc(F)cc2)cc1 — lower, 59.1%
- CCCCCCCC/C=C\CCCCCCCCOc1ccccc1CC(=O)NCC[N+]1(C)CCCCC1 — lower, 85.2%
- COc1ccc2nc(Cl)c(/C=C/C(=O)c3ccc(NC(=O)CSc4nnc(-c5ccc(Cl)c(Cl)c5)n4-c4ccccc4)cc3)cc2c1 — higher, 91.4%
- Cc1ccccc1OCC(O)COc1ccccc1C — higher, 108%
- COCCCOc1cc(C[C@@H](C[C@H](N)[C@@H](O)C[C@H](C(=O)NCC(C)(C)C(N)=O)C(C)C)C(C)C)ccc1OC — higher, 113%
- CCn1cc(C(=O)N/N=C/c2ccc(Br)cc2)c(=O)c2cc(F)c(N3CCNC(C)C3)c(F)c21 (stereo not given) — higher, 109%
- CCOC(=O)c1c(NC(=O)CSc2n[nH]c3nc4ccccc4n23)sc(CC)c1C — higher, 97.4%
- COc1cc(C2Cc3ncccc3-c3[nH]c(=O)c4cccnc4c32)cc(OC)c1OC (stereo not given) — lower, 15.3%
- CN1C(=O)/C(=C/c2ccc(C(=O)Nc3ncc(Cc4ccc(F)cc4)s3)cc2)SC1=S — lower, 40.3%
- CC[C@H](C)[C@H](NC(=O)[C@H](CCCNC(=N)N)NC(=O)[C@H](Cc1c[nH]c2ccccc12)NC(=O)[C@@H](NC(=O)[C@H](CCCCN)NC(=O)[C@H](CCCCN)NC(=O)[C@@H](NC(=O)[C@@H](NC(=O)[C@@H](NC(=O)[C@H](CCCCN)NC(=O)[C@H](Cc1ccccc1)NC(=O)[C@H](CCCCN)NC(=O)[C@H](CCCCN)NC(=O)[C@H](Cc1ccccc1)NC(=O)[C@@H](NC(=O)[C@@H](N)CCCCN)[C@@H](C)CC)[C@@H](C)O)[C@@H](C)CC)[C@@H](C)CC)C(C)C)C(=O)N[C@@H](Cc1ccccc1)C(=O)NCC(=O)N[C@@H](CCCNC(=N)N)C(=O)N[C@@H](Cc1ccccc1)C(N)=O — lower, 13.9%
- C=C1C(=O)O[C@H]2[C@H]1CC/C(COC(=O)c1cc3cc(F)ccc3[nH]1)=C\CC[C@@]1(C)O[C@@H]21 — lower, 26.7%
- CCOC(=O)CSc1nc2sc3c(c2c(=O)n1-c1ccc([N+](=O)[O-])cc1)CCCCC3 — lower, 68.3%
- Clc1nccc2c(-c3csc(-c4c[nH]c5ccccc45)n3)c[nH]c12 — lower, 58.8%
- CCOC(=O)c1c(-c2ccc(Cl)cc2)c(C#N)c2c(C#N)c(N)nn2c1N — lower, 84.1%

`O=C1c2cc3c(cc2-c2c1c1ccc(Cl)cc1c(=O)n2C[C@H](O)CO)OCO3` was tested, and the growth was -2% (active).
In the case of `Cn1cc(-c2ccc3cc(-c4ccc(CC(=O)Nc5cc(C(C)(C)C)on5)cc4)cnc3c2)cn1`, the growth is reported as 5.31% (active).
With `CCN=C1C=CC(=C(c2ccc(N(C)C)cc2)c2ccc(N(C)C)cc2)c2ccccc21` the growth was -35.2% (active).
`O=C1c2cccnc2C(=O)c2c1c(C(=O)OCCCN1CCCCC1)c1ccccn21` was tested, and the growth was -40.6% (active).

In the case of `C=CCCC(=O)N1C=CC(=O)[C@H](O)[C@@H]1/C=C/c1ccccc1`, the growth is reported as 39.2% [100 µM].
